# Compound activity: PubChem BioAssay, National Center for Advancing Translational Sciences (NCATS)
# Vif-A3F inh – qHTS for Inhibitors of Vif-A3F Interactions: qHTS; HeLa A3F-eYFP + Vif (tagged APOBEC3F with the HIV-1 protein that degrades it), YFP fluorescence increase; Potency, µM (top dose mostly 46.1 µM), for inactives: top-dose activity, negative = active; actives 0.2% (n = 390,000); further: potency means the concentration at half of the fitted maximal effect; % of control where 0% means no effect; nearly all actives have a fitted effect of over 65% in size
#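 HeLa cells stably expressing Vif plus C-terminally eYFP-tagged A3F were seeded, incubated overnight at 37 deg C, dosed with compound, incubated overnight again at 37 deg C. Yellow fluorescence (Ex 488/Em 500-530) reported blocked Vif-mediated A3F-eYFP degradation.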
# SW480 rerep – A quantitative high throughput screen for small molecules that induce DNA re-replication in SW480 colon adenocarcinoma cells. SW480 DNA re-replication, Hoechst DNA content imaging, 48 h. AID 624297, 2012. actives 1.8% (n = 340,000). Potency, µM (top dose mostly 46.1 µM), without a hit: at the highest dose re-replication activation, hits mostly activators; further: potency means the concentration at half of the fitted maximal effect; % of control where 0% means no effect; nearly all actives have a fitted effect of over 55% in size
#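 250 cells/well; 23 nL cpd via pin tool; 48 hr, 37 C, 5% CO2; Hoechst 40 min; imager read of total nuclear intensity, ex 405/em 500-530 nm.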
# IL1B secr inh – qHTS for Inhibitors of Inflammasome Signaling: IL-1-beta AlphaLISA Primary Screen. THP-1 LPS/ATP IL-1B secretion, AlphaLISA, 16 h; stronger effect = lower value. activity change, % at 57.5 µM. actives 4.7% (n = 360,000). AID 743279, 2014; in the data active means activity change below about -50%; inconclusive means mostly about -30% to -49%; further: on the % scale 0 is the no-effect control and ±100 the full control effect
#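 Secreted IL-1B measured by AlphaLISA bead assay after 16 h compound exposure of THP-1 cells; compounds (final up to 57.5 uM) added 1 h before LPS (250 ng/mL) and ATP (1.25 mM) stimulation; lower signal means less secretion.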
# MCF10A rerep – A quantitative high throughput screen for small molecules that induce DNA re-replication in MCF 10a normal breast cells; MCF 10A DNA re-replication, Hoechst nuclear intensity, 48 h; Potency, µM (titrated, usually from 46.1 µM), for the others: at the highest dose activity, positive = re-replication, actives largely listed as activators; actives 2.9% (n = 350,000); AID 624296, 2012; further: potency means the concentration at half of the fitted maximal effect; % of control where 0% means no effect; nearly all actives have a fitted effect of over 50% in size
# Giardia kill – Small Molecules that selectively kill Giardia lamblia: qHTS | Giardia lamblia trophozoite viability | activity change, % at 7.66 µM, hits read low | actives 0.15% (n = 340,000) | AID 540267, 2011; in the data active means activity change below about -80%; inconclusive means between about -30% and that limit;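 further: parasites exposed to compound for two days anaerobically before the ATP read; on the % scale 0 is the no-effect control and ±100 the full control effect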
#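 Luminescence from cellular ATP indicates surviving trophozoites (100 cells/well) following 48 hrs anaerobic compound treatment at 37 deg C; signal develops 15-30 min at room temperature.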
# Vif-A3G inh – qHTS for Inhibitors of Vif-A3G Interactions: qHTS | DNA dC->dU-editing enzyme APOBEC-3G (Homo sapiens), Q9HC16 | HeLa A3G-eYFP + Vif (tagged APOBEC3G with the HIV-1 protein that degrades it), YFP fluorescence, overnight | Potency, µM (doses to about 46.1 µM), for the others: at the highest dose activity, negative = active, hits mostly inhibitors | actives 0.076% (n = 410,000) | AID 602310, 2012; further: potency means the concentration at half of the fitted maximal effect; on the % scale 0 is the no-effect control and ±100 the full control effect; nearly all actives have a fitted effect of over 60% in size
# Target sequence (Q9HC16 whole entry, looked up): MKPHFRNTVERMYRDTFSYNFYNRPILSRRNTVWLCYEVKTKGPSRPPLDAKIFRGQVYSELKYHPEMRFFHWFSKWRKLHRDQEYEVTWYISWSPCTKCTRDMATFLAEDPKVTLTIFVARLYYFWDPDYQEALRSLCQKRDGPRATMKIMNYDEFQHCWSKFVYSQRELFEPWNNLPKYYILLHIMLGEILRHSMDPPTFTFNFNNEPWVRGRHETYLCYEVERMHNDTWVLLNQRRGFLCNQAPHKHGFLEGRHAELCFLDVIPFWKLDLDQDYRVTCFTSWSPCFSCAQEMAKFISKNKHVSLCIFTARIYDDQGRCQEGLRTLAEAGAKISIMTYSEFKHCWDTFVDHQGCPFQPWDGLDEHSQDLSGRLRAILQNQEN
#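 Read-out is eYFP fluorescence (Ex 488/Em 500-530) from Vif-expressing HeLa A3G-eYFP cells; more signal means A3G escaped Vif-mediated degradation. Cells plated overnight, compound pinned in, incubated overnight at 37 deg C.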
# An asterisk follows results filed as active; ? = inconclusive; · = no result given. Shown are actives, neighbours in structure and some others; about 6.9% of the full set was active somewhere. Unless noted, the call rests on the fitted dose curve; in most records, active means well fitted curve in the direction sought with a large enough effect; inconclusive means small, poorly fitted or top-dose-only effect, or another doubt; inactive means no such curve, though single readings can be large; an effect the other way counts as inactive or inconclusive.
SMILES,Vif-A3F inh,SW480 rerep,IL1B secr inh,MCF10A rerep,Giardia kill,Vif-A3G inh
CC(=NNC(=S)N1CCCCC1)c1cccc(C)n1,4%,?,0,?,-18,-11%
CCC(=O)N1CCN(c2ccc(Cl)cc2NC(=S)NC(=O)c2ccco2)CC1,6%,2%,1,11%,5,-1%
CCn1cc2nc(SCc3cc(C)ccc3C)n(Cc3ccc(OC)cc3)c(=O)c2n1,0%,·,·,·,·,-5%
Cn1nc(C(=O)NCc2cccc(Cl)c2)c2c1-c1ccccc1SC2,3%,·,·,·,·,1%
CN(C)Cc1cc(C(F)(F)F)ccc1C(O)(c1ccccc1)c1ccccc1,1%,?,-75*,21%,7,1%
CCc1ccccc1NC(=O)CSc1nc2ccccc2nc1Cc1cccc(OC)c1,4%,·,·,·,·,-5%
CCc1ccc(NCc2cc3ccc(OC)cc3n(CC(=O)Nc3cccc(Cl)c3C)c2=O)cc1,3%,·,·,·,·,-11%
CCOc1ccccc1CN(CCc1ccc2c(c1)OCO2)Cc1cc(OC)c(OC)cc1OC,-1%,·,·,·,·,4%
C=CCNc1nc(N2CCCCC2)c(C#N)c2c1CN(Cc1ccccc1)CC2,3%,?,-6,16µM*,2,-8%
O=C(CN1C(=O)C(=O)N(CCC2=CCCCC2)C1=O)c1c[nH]c2ccccc12,?,1%,-59*,?,4,-10%
c1ccc(CCNc2ncnc3ccccc23)cc1,0%,9%,0,7%,-16,1%
OC(CNCCNc1ncccc1C(F)(F)F)Cn1ccc2ccccc21 (centres undefined),?,4%,-56*,-3%,7,-1%
Cc1ccc(C23CC4CC(CC(CN)(C4)C2)C3)cc1,-1%,?,-95*,?,22,2%
CC(=O)N(CCCCl)C(C#N)c1ccccc1 (centres undefined),-2%,2%,8,-29%,16,-4%
Cc1cccc2sc(NNC(=O)c3ccc(S(=O)(=O)N4CCCC(C)C4)cc3)nc12 (centres undefined),?,7.3µM*,135,?,-12,-22%
CC(=O)N1/C(=C/c2ccc(N(C)C)cc2)C(=O)c2ccccc21,?,2.1µM*,-95*,?,-17,?
O=[N+]([O-])c1ccc(-c2cn3ccccc3n2)cc1,3%,-10%,?,-1%,4,1%
O=C(C[C@H]1C[C@H](C(=O)N2CCOCC2)[C@@]2(CCC3CCCC3)c3[nH]c4cc(-c5ccco5)ccc4c3CCN2C1=O)NCCc1ccccn1,?,?,-52*,?,22,-26%
CC(=O)Nc1ccc(-c2nnc(SCc3ccccc3)n2C)cc1,·,·,·,·,·,-2%
COC(=O)CC1C(=O)NCCN1C(=O)Nc1ccccc1 (centres undefined),3%,-8%,8,-3%,28,2%
CCOc1ccc(C(=O)Nc2cccc(-c3nc4ccccc4[nH]3)c2C)cc1[N+](=O)[O-],-16%,18%,?,30%,-8,-1%
Oc1ccc(Cl)cc1CNCC1CCCCC1,-4%,?,-64*,16%,29,0%
